Several values for one entry are separate records, joined by “and”; a condition that tells them apart may be missing. Equal entries are not always repeated. Out of some 150,000 compounds screened, about 540 (0.36%) showed an effect of 50% or more. Only a selection was taken, and strong results are over-represented in it overall.
System: Plasmodium falciparum
Experiment: Primary screen in NF54 nanoGlo assay, in single point, at 2uM, 72h; a lower Z score goes with more inhibition
Format: functional, Erythrocyte
Conditions: timepoint 72 hour

Row | Compound | % Inhibition | Z score | % Inhibition (2 µM)
1 | CCn1ccc(C(=O)N2CCCN(Cc3c(C)noc3C)CC2)n1 | -3% | 0.35 | –
2 | COc1cccc(-c2nc(C)c(C(=O)Nc3nc(C(C)C)n[nH]3)s2)c1 | 68% | -7.28 | –
3 | O=C(CCN1C(=O)CCC1=O)Nc1cccc(S(=O)(=O)N2CCCCC2)c1 | -4% | 0.89 | –
4 | CCOC1CC(NC(C)C(=O)N(C)Cc2cccc(F)c2)C12CCCC2 (stereo not given) | 4% | -0.62 | –
5 | CCc1nc(O)c(C(=O)N2CCOc3cc(F)c(F)cc32)cc1C | -5% | 0.67 | –
6 | O=C(Nc1cc(F)cc(F)c1)N1CC[C@H](Cc2ccncc2)C1 | -5% | 0.93 | –
7 | Cc1cccc(Cl)c1NC(=O)N1CCS(=O)(=O)[C@@H](C)C1 | -5% | 0.54 | –
8 | COc1ccc([N+]2=C3CCCCN3C[C@]2(O)c2ccc(Cl)cc2)cc1 | – | – | 3% and -11%
9 | C[C@@H](CNC(=O)C(C)(C)C)c1ccccc1 | -10% | 0.9 | –
10 | CNc1cccc(C(=O)Nc2nncs2)n1 | -13% | 1.62 | –
11 | COc1ccccc1-n1c(=O)n(C2CCCC2)c(=O)c2c1ncn2Cc1ccccc1Cl | 37% | -4.79 | –
12 | O=C(NCc1cccnc1)c1coc(CN(Cc2ccccc2)Cc2ccccc2C(F)(F)F)n1 | 0% | 0.02 | –
13 | Cc1cc(C(=O)N[C@@H](C)c2nc(-c3cccnc3)cs2)cc(O)n1 | 51% | -3.53 | –
14 | Cc1nn(C)cc1-c1nn(-c2nc(C3CC3)cc(C(F)(F)F)n2)c(-c2cn(C)nc2C)c1C | 46% | 0.79 | –
15 | O=C(O)c1ccccc1-c1cc(O)cc(CC[C@H]2CCCCN2)c1 | -15% | 2.8 | –
16 | Cc1cc(-c2cncc(CN3CCC(C(N)=O)CC3)c2)ccc1F | -2% | 0.18 | –
17 | Cc1ccc(S(=O)(=O)c2c(NS(=O)(=O)c3ccccc3)n(CCc3ccccc3)c3nc4ccccc4nc23)cc1 | 99% | -11.17 | –
18 | C[C@H](NC(=O)C1=NN(C)C(=O)CC1)c1ccc2c(c1)OCCO2 | -13% | 1.49 | –
19 | O=C(Nc1cc(Br)cc(C(F)(F)F)c1)c1ccnnc1 | -2% | 0.3 | –
20 | O=C1CCCN1c1ccc(NCc2cccc(O)c2)cc1F | -2% | 0.32 | –
21 | Cc1ccc2c(c1)c(-c1ccccc1)c(-c1ccccc1)n2C[C@@H](O)CNCCCO | 1% | -0.17 | –

Row | Compound | % Inhibition | Z score | % Inhibition (2 µM)
22 | Cc1nn(C)c(Cl)c1C(=O)Nc1ccc2ccccc2c1 | 10% | -1.64 | –
23 | CCc1onc(C)c1NCc1cnc(C(C)(C)C)s1 | 34% | 0.74 | –
24 | COc1ccc(Cl)cc1C(=O)Nc1ccnn1C[C@H]1CCOC1 | 3% | -0.37 | –
25 | Cc1cc(NC(=O)c2ccc3c(c2)C(=O)N(C[C@H]2CCCO2)C3=O)no1 | -8% | 1.45 | –
26 | CCN1CCN(c2c(CN(C(=O)NC3CCCCC3)C(C)C)c(C)nn2-c2cccc(F)c2)CC1 | -10% | 1.04 | –
27 | Cc1nc(N2CCCC2C(=O)N2CCC(C(O)Cc3ccccc3)CC2)nc2ccccc12 (stereo not given) | -15% | 1.71 | –
28 | COc1cccc([C@H]2C[C@H](N(C)C(=O)CCCC(F)(F)F)C2)c1 | 5% | -0.72 | –
29 | Cc1cc(C)cc(-n2c(=O)c3sccc3n(CC(=O)Nc3ccc(N(C)C)cc3)c2=O)c1 | 51% | 1.43 | –
30 | COC1CCC(CCNCc2ccccc2)CC1 (stereo not given) | -15% | 2.25 | –
31 | Cc1noc2ncnc(NC[C@](C)(O)c3cccc(F)c3)c12 | -7% | 1.41 | –
32 | Clc1ccc(-c2nnc(-c3ccco3)c3nocc23)cc1 | 3% | -0.41 | –
33 | CCCc1cnc(C)nc1-c1ccnc2c1ccn2C | -4% | 0.73 | –
34 | Clc1ccc(COc2ccc(Cl)cc2CNCCCn2ccnc2)c(Cl)c1 | 94% | -11.1 | –
35 | N[C@H]1C[C@@H](c2cc(N3CCN(C4CCCCC4)CC3)nc(N3CCCC3)n2)C1 | 56% | -8.12 | –
36 | COc1cccc(NC(=O)C23CCCN2CCC3)c1 | -8% | 1.16 | –
37 | C[N+]12CCCC[C@@H]1[C@H](COC(=O)c1ccccc1Cl)CCC2 (stereo not given in full) | 7% | -0.65 | –
38 | Cc1cccc(NC(=O)[C@H]2CCN(c3cn[nH]c(=O)c3)C2)c1 | 52% | -0.4 | –
39 | OC1(c2csc(CN3CCOCC3)n2)CCN(Cc2ccccn2)CC1 | -9% | 1.39 | –
40 | Cc1c(F)cccc1NC(=O)N1CCN(C2=CC3=N[C@@H](C)CN3C=N2)CC1 | 57% | -7.99 | –
41 | CO[C@@]12CC[C@@H](OCC3CC3)C[C@@H]1N(C(=O)c1csc(C(C)C)n1)CC2 | -2% | 0.34 | –
42 | CCN(CC)S(=O)(=O)c1ccc(F)c(C(=O)OCCNC(C)=O)c1 | -10% | 0.84 | –

Row | Compound | % Inhibition | Z score | % Inhibition (2 µM)
43 | O=C1c2ccccc2C(=O)N1Cc1cnc(N2CCCCC2)s1 | 45% | 0.07 | –
44 | Clc1cccc(OC2CN(C[C@@H]3CCCN4CCCC[C@H]34)C2)c1 | 3% | -0.42 | –
45 | COC(C)[C@H](C)NCC(C)c1ccccc1 (stereo not given in full) | 73% | 1.55 | –
46 | CCn1cc(C(=O)Nc2ccc(OCCN3CC[C@H](C)C3)cc2)cn1 | 5% | -0.92 | –
47 | COc1ccccc1-c1nnc2c3ccc(Cl)cc3nc(N3CCN(C(=O)c4ccc(C)cc4)CC3)n12 | -13% | 1.38 | –
48 | CC(C)CN1CCCC1C(=O)N1CCO[C@H]2CCC[C@H]21 (stereo not given in full) | -5% | 0.92 | –
49 | O=C1NC(=O)[C@@H]2CN(S(=O)(=O)c3cc(F)cc(Cl)c3)C[C@H]12 | 37% | 0.7 | –
50 | COc1ccccc1CN1Cc2ccccc2O[C@@H](C)C1=O | -5% | 0.61 | –
51 | Brc1ccc(-c2csc(Cc3nc(-c4ccc(Br)cc4)cs3)n2)cc1 | -3% | 0.3 | –
52 | Nc1nnnn1CC(=O)N[C@H]1CC(=O)Nc2ccccc21 | 10% | -1.71 | –
53 | CCC(C(=O)Nc1ccc2c(c1)CN(CCc1ccc(OC)c(OC)c1)C(=O)C(C)O2)c1ccccc1 (stereo not given) | 91% | -17.08 | –
54 | CN1CCN(S(=O)(=O)N2CCN(Cc3cccn3C)CC2)CC1 | 7% | -0.7 | –
55 | CC(=O)[C@H](C)n1nc(C2CC2)ccc1=O | -17% | 2.21 | –
56 | CCOC(=O)Nc1nc(C)c(-c2nc3ccccc3c(=O)n2-c2ccc(OC)cc2)s1 | 37% | 0.52 | –
57 | Cc1nccc(-c2cc(O)cc(CC[C@H]3CCCCN3)c2)n1 | -12% | 2.52 | –
58 | CCC1=C(c2ccc(C)cc2)S(=O)(=O)N=C1N1CCC(C(=O)NC2CCC(C)CC2)CC1 (stereo not given) | -12% | 1.49 | –
59 | Cc1[nH]c2ncnc(NC(=O)c3cccc(S(=O)(=O)NC4CC4)c3)c2c1C | -21% | 3.01 | –
60 | FC(F)(F)[C@H]1CCCN(c2nc(-c3cccnc3)nc3ccccc23)C1 | 8% | -0.64 | –
61 | COc1ccccc1CNC(=O)c1cc(C)nc2c(-c3ccc(C)cc3)cccc12 | 12% | -1.38 | –
62 | COc1ccccc1Cn1cnc2c1c(=O)n(C1CCCCC1)c(=O)n2-c1ccccc1Cl | 69% | -6.45 | –
63 | Cc1ccc(NC(=O)c2c(C)nc3sc(C(=O)NCc4ccccc4)c(N)c3c2-c2ccccc2Cl)c(C)c1 | 90% | -8.85 | –

Row | Compound | % Inhibition | Z score | % Inhibition (2 µM)
64 | Cc1ccccc1Cn1cnc2c1c(=O)n(C1CC1)c(=O)n2-c1ccccc1C | 5% | -0.48 | –
65 | O=C(Nc1ccc(Cl)c(N2CCCS2(=O)=O)c1)NC1CCOCC1 | -13% | 1.52 | –
66 | COc1ccc(-c2oc(C)c(C)[n+]2[O-])cc1OC | 71% | 0.43 | –
67 | COc1ccc(F)cc1S(=O)(=O)N1CCn2c(nn(C)c2=O)C1 | -13% | 2.3 | –
68 | CC(C)[C@@H]1CC[C@H](C)C[C@H]1OC(=O)Cn1cc(-c2ccc(Cl)cc2)[n+]2c1CCC2 | 79% | -6.99 | –
69 | CC(C)n1c(=O)c(NCc2cccc(C(F)(F)F)c2)nc2ccncc21 | 24% | -2.33 | –
70 | Cc1ccc(NCc2n[n+](CC(=O)c3ccccc3)c3n2CCCCC3)cc1 | -40% | 4.69 | –
71 | O=C(CCCc1ccccc1)Nc1cc(C2CC2)nn1-c1nc(-c2ccccc2)cc(=O)[nH]1 | 54% | -8.76 | –
72 | CCc1cc(N2CCN(CCc3ccccc3)C(=O)C2)ncn1 | -15% | 2 | –
73 | Cc1ccc(C(=O)C[n+]2cc(-c3ccc(Br)cc3)n(C)c2N)cc1 | 38% | 2.56 | –
74 | Cc1c(-c2cnn(C)c2)cc(C#N)n1C(F)F | -7% | 1.32 | –
75 | CC1CCC(O)(CS(=O)(=O)Cc2nccs2)CC1 (stereo not given) | -8% | 1.13 | –
76 | O=C(Cc1ccccc1Cl)N1CC[C@H](Oc2ccc3ccccc3n2)C1 | -5% | 0.96 | –
77 | COc1ccc(N2CCN(C(=O)c3ccn4c(-c5ccccc5)nnc4c3)CC2)cc1 | -3% | 0.29 | –
78 | Cc1ccc(-c2cn[nH]c2[C@H]2CCCN(C(=O)C(C)(C)O)C2)cc1 | -14% | 2.64 | –
79 | COc1ccc(NC(=O)C2(N(Cc3ccccc3)C(=O)Cn3nnc4ccccc43)CCCCC2)cc1 | 44% | -1.28 | –
80 | CCn1c(=O)sc2cc(NC(=O)c3ccc(C)cc3)ccc21 | 5% | -0.91 | –
81 | COc1ccccc1Nc1c2c(nc3ccc(NC(=O)c4ccc5c(c4)OCO5)cc13)CCCC2 | 2% | -0.26 | –
82 | CCc1ccc(-c2cc(C(=O)Nc3ccc4nc(NS(C)(=O)=O)sc4c3)[nH]n2)cc1 | -13% | 1.27 | –
83 | Cc1cc(C)c2nc(C)cc(Nc3ccc(O)cc3)c2c1 | 85% | -12.86 | –
